# VDR inhibitor = Inhibitors of the vitamin D receptor (VDR): qHTS; Vitamin D3 receptor (Homo sapiens), P11473; VDR-SRC2-3 peptide fluorescence polarization, 2 h; Potency, µM, most hits filed as inhibitors; 400,000 tested, 0.93% active
# Target sequence (P11473 whole entry, looked up): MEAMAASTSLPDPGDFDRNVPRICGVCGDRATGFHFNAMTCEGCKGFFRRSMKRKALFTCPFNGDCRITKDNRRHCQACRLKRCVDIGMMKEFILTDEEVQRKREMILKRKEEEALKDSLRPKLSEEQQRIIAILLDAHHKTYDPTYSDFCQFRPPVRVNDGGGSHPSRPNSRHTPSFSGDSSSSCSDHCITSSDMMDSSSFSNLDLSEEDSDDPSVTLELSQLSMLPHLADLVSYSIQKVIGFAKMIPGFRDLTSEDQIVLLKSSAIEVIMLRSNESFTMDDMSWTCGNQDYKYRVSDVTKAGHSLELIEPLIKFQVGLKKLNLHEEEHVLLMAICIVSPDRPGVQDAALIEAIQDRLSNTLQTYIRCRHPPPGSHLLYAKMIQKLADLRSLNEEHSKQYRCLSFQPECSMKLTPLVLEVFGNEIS
#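 Signal is fluorescence polarization, reporting how far test compounds block the interaction of VDR with the SRC2-3 coregulator peptide after a 2 h room-temperature incubation.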
# Mito fusion yeast = qHTS Assay for Small Molecule Inhibitors of Mitochondrial Division or Activators of Mitochondrial Fusion. S. cerevisiae fusion-defective mutant growth rescue, CellTiterGlo 48 h. Potency, µM (top dose mostly 46.1 µM), usual class: activators. 320,000 tested, 0.23% active. AID 485298, 2010; also: nearly all actives have a fitted effect of over 45% in size
#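 Compounds are tested for their ability to restore growth of mitochondrial fusion-defective yeast strains at non-permissive 37C in YPEG medium over 48 hours. Viability is quantified by luciferase luminescence.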
# GLS inh = qHTS for Inhibitors of Glutaminase (GLS); Glutaminase kidney isoform, mitochondrial (Homo sapiens), O94925; GLS enzymatic activity, qHTS titration; Potency, µM (top dose mostly 45.5 µM), actives largely listed as inhibitors; 410,000 tested, 0.21% active; AID 624170, 2012
#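 hKGA in 45 mM KH2PO4 (pH 8.2), 0.02% Tween-20 with compound, then 1mM L-Glutamine (stock as added) plus glutamate oxidase/HRP/Amplex red coupling mix. Fluorescence read initially and after 30 min at RT; signal change reflects glutamate formation.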
# PLK1 PBD block = qHTS for Inhibitors of PLK1-PDB (polo-like kinase 1 - polo-box domain): Primary Screen | 360,000 tested, 2.8% active | Plk1 PBD binding of FITC phosphopeptide, fluorescence polarization | Potency, µM, usual class: inhibitors | AID 720504, 2013 | Serine/threonine-protein kinase PLK1 (Homo sapiens), P53350; also: series mostly up to about 57 µM; nearly all actives have a fitted effect of over 65% in size
# KAT2A inh = qHTS Assay for Inhibitors of GCN5L2; Histone acetyltransferase KAT2A (Homo sapiens), Q92830; GCN5L2 HAT assay, ThioGlo1 CoA-SH fluorescence; Potency, µM (titrated, usually from 58.9 µM), hits mostly inhibitors; 390,000 tested, 0.21% active; AID 504327, 2011
#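 Compounds, pin-transferred from DMSO stocks, meet 20nM GCN5L2 for 15 min before the reaction begins with H3(1-25) peptide (75uM) and acetyl-CoA (70uM). Thiol-reactive ThioGlo1 reports CoA release over 20 min at room temperature.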
# PKM2 activator = qHTS Assay for Activators of Human Muscle isoform 2 Pyruvate Kinase | Pyruvate kinase PKM (Homo sapiens), P14618 | purified PKM2, Kinase-Glo ATP luminescence, activation; response scale: 0% is enzyme alone, no compound | Potency, µM (top dose mostly 57.5 µM), most hits filed as activators | 260,000 tested, 0.34% active; also: nearly all actives have a fitted effect of over 55% in size
#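 Kinase-Glo luminescence reports ATP generated from ADP (0.1 mM) and PEP (0.5 mM) by purified hPK-M2 after 1 h at room temperature, pH 7.2 imidazole buffer; intermediate enzyme activity allows detecting inhibitors and activators.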
# USP1-UAF1 confirm = Inhibitors of USP1/UAF1: Hit Validation in Primary Assay | AID 540327, 2011 | shares compounds with VDR inhibitor | 50 tested, 50% active | Potency, µM (highest dose often 56.8 µM), usual class: inhibitors | Ub-Rhodamine cleavage, fluorescence kinetic read
# VDR inh confirm = qHTS for Inhibitors of the vitamin D receptor (VDR): Hit Validation in Primary Screen; 840 tested, 89% active; VDR-coactivator inhibition assay, qHTS confirmation; shares compounds with VDR inhibitor; Potency, µM, actives largely listed as inhibitors
# VDR FP fluor = qHTS for Inhibitors of the vitamin D receptor (VDR): Hit Validation using a Fluorescein Assay; shares compounds with VDR inhibitor; VDR-coactivator binding, fluorescein fluorescence polarization; Potency, µM (highest dose often 57.1 µM), most hits filed as inhibitors; 840 tested, 48% active
# VDR bla reporter = qHTS for Inhibitors of the vitamin D receptor (VDR): Hit Validation using a Beta-Lactamase Assay | shares compounds with VDR inhibitor | VDR beta-lactamase reporter cells, FRET ratio; cells co-treated with VDR agonist LG190178 | Potency, µM (highest dose often 46.1 µM), hits mostly inhibitors | 840 tested, 23% active
# VDR viability = qHTS for Inhibitors of the vitamin D receptor (VDR): Hit Validation using a Cytotoxicity Assay. 840 tested, 18% active. shares compounds with VDR inhibitor. cytotoxicity counter-screen, cell viability, qHTS. Potency, µM (highest dose often 48.3 µM), most hits filed as cytotoxic; also: nearly all actives have a fitted effect of over 75% in size
# Numbers stand for hits; i = inactive; ? = inconclusive; nt = no result given. An excerpt weighted towards active compounds, which were near 3.4% of everything screened. Calls follow the shape of the dose curve; as a rule, active = well fitted curve in the direction sought with a large enough effect; inconclusive = small, poorly fitted or top-dose-only effect, or another doubt; inactive = no such curve, though single readings can be large; an effect the other way counts as inactive or inconclusive.
SMILES,VDR inhibitor,Mito fusion yeast,GLS inh,PLK1 PBD block,KAT2A inh,PKM2 activator,VDR inh confirm,VDR FP fluor,VDR bla reporter,VDR viability,others
Nc1ccccc1Sc1nc2ccccc2[nH]1,20µM,i,i,13µM,?,i,21,14µM,i,i,
Nc1nnc(-c2cc3c(ccc4ccccc43)oc2=O)s1,nt,i,nt,nt,i,i,nt,nt,nt,nt,
Cc1ccc(N2C(=O)[C@@H]3[C@H](C2=O)[C@H]2C=CC=NN2[C@@H]3C(=O)Nc2ccccc2)cc1,i,i,i,i,i,?,nt,nt,nt,nt,
O=C(O)COc1ccccc1C(Nc1cccnc1)c1cc(Cl)c2cccnc2c1O (stereo not given),22µM,i,i,1.2µM,?,i,13,?,i,i,
CC1(C(=O)NC2CCc3ccccc32)CCN1CCc1ccccc1 (stereo not given),nt,nt,i,i,nt,nt,nt,nt,nt,nt,
O=C(c1ccc(Cl)cc1)C(CN1CCCCC1)c1ccccc1 (stereo not given),20µM,i,i,?,i,nt,?,22µM,13µM,18µM,
COc1ccc2c(c1)Cc1sc(NC(=O)c3cccc(C)c3)nc1-2,20µM,nt,i,nt,i,nt,7.1,7.1µM,?,?,
CCOc1ccc(/C=C/C(=O)c2cc(Br)ccc(=O)c2O)cc1,50µM,i,i,?,i,i,13,i,i,i,
CCC(C)(C)n1nnnc1C(c1ccc(O)c(OC)c1)N1CCc2ccccc2C1 (stereo not given),?,i,i,27µM,i,?,11,28µM,i,i,
CCOC(=O)/C(C)=N/NC(C)=O,i,nt,nt,nt,nt,nt,nt,nt,nt,nt,
COc1ccc(NC(=O)/C(Cl)=C(/Cl)S(=O)(=O)Cc2ccc(C)cc2)cn1,16µM,i,i,21µM,i,i,19,13µM,5.8µM,21µM,
CC(C)C[C@H](N)c1nnc(S(=O)(=O)Cc2ccc(F)cc2)o1,32µM,i,i,?,i,10µM,?,20µM,?,?,
COc1ccc(-c2oc3ccc(-c4cc(OC)c(OC)c(OC)c4)cc3c2-c2ccc(OC)nc2)cc1,i,i,i,i,i,i,nt,nt,nt,nt,
Nc1nc(-c2cccc(F)c2)cs1,35µM,i,i,11µM,i,i,24,?,i,i,
Cc1ccc(C(C2=C(O)CC(C)(C)CC2=O)C2C(=O)CC(C)(C)CC2=O)s1 (stereo not given),50µM,i,i,4.7µM,i,i,11,7.9µM,i,?,
CC1(C)CC(=O)C(C(C2=C(O)CC(C)(C)CC2=O)c2ccc(O)c([N+](=O)[O-])c2)=C(O)C1,79µM,i,i,4.7µM,i,i,9.5,?,i,i,
COc1cc(OC)cc(C(=O)N[C@H](C(=O)OCC(=O)Nc2cccnc2Cl)C(C)C)c1,i,i,i,i,i,nt,nt,nt,nt,nt,
O=C1Nc2ccc(I)cc2/C1=C/c1cc(Br)c(O)c(Br)c1,25µM,0.46µM,nt,nt,22µM,nt,nt,nt,nt,nt,USP1-UAF1 confirm=74µM
Nc1cc(S(=O)(=O)N2CCOCC2)ccc1N1CCCCC1,25µM,nt,i,3µM,?,nt,6,?,i,i,
CCCCNC(=O)c1cnn2c(C)c(Cc3c(C)cc(C)cc3C)c(C)nc12,i,nt,i,nt,i,nt,nt,nt,nt,nt,
O=[N+]([O-])c1c(NCCO)cc(N2CCCCCC2)c2nonc12,i,i,i,i,i,i,nt,nt,nt,nt,
C/C(=N\NC(=O)Cc1csc(N2CCOCC2)n1)c1ccccc1,i,i,nt,i,i,i,nt,nt,nt,nt,
O=C(Nc1ccccc1F)c1nc(S(=O)(=O)Cc2ccccc2F)ncc1Cl,14.1µM,nt,i,nt,i,nt,2.82,8.91µM,?,11.9µM,
COc1ccc(N2CCN(C(=O)COC(=O)[C@@H](NC(=O)OCc3ccccc3)C(C)C)CC2)cc1,i,nt,i,i,nt,nt,nt,nt,nt,nt,
Nc1cc(S(=O)(=O)N2CCCCC2)ccc1N1CCCCC1,i,i,i,i,i,nt,nt,nt,nt,nt,
SMILES,VDR inhibitor,Mito fusion yeast,GLS inh,PLK1 PBD block,KAT2A inh,PKM2 activator,VDR inh confirm,VDR FP fluor,VDR bla reporter,VDR viability,others
CCOC(=O)/C(C#N)=C1/C(=O)N(Cc2ccccc2)c2ccccc21,28µM,i,?,3.8µM,i,?,3.4,?,i,i,
Cc1ccc(S(=O)(=O)N[C@@H](Cc2ccccc2)C(=O)CCl)cc1,5.6µM,i,i,?,i,i,9.5,7.1µM,18µM,?,USP1-UAF1 confirm=47µM
ClC(Cl)Cl,i,nt,i,nt,i,nt,nt,nt,nt,nt,
O=C(/C=C/c1ccnc2ccccc12)c1cccs1,?,i,i,?,i,i,11,18µM,?,?,
Cc1cc(NC(=O)CSCC(=O)Nc2nc3ccccc3[nH]2)no1,i,i,i,i,i,nt,nt,nt,nt,nt,
O=C(O)c1c(C(=O)O)c2ccccc2[nH]c1=O,i,nt,nt,nt,nt,nt,nt,nt,nt,nt,
Nc1ccccc1SCC(=O)Nc1ccc(N2CCOCC2)cc1,?,i,i,i,i,i,nt,nt,nt,nt,
COc1cc(/C=C2/C(=O)NN(c3cccc(C)c3)C2=O)cc([N+](=O)[O-])c1O,i,i,i,?,i,i,nt,nt,nt,nt,
S=c1[nH]nc(C2CCCCC2)n1/N=C/c1ccc(Br)cc1,i,i,i,?,i,nt,nt,nt,nt,nt,
CCc1oc(C(=O)O)cc1CN(CC)CC,i,i,i,i,nt,i,nt,nt,nt,nt,
CC12CCC(C(=O)N3CCCc4ccccc43)(CC1=O)C2(C)C (stereo not given),i,i,i,i,i,i,nt,nt,nt,nt,

# Screening results as filed in PubChem.
